These results are taken from PubChem BioAssay (NCATS).

The structures appear in SMILES notation. “And” between values parts separate entries of the source, which are not always exact repeats. Equal entries are not always repeated. Values without a mark were called inactive. Results filed as inconclusive are left out. The source made the active and inactive calls. Unless noted, calls come from the whole dose curve; as a rule, active = well fitted curve in the direction sought with a large enough effect; inconclusive = small, poorly fitted or top-dose-only effect, or another doubt; inactive = no such curve, though single readings can be large; an effect the other way counts as inactive or inconclusive.

Experiment [1] deals with Mitogen-activated protein kinase 10 (Mus musculus) (UniProt Q61831). The experiment is described as follows: JNK3 AlphaScreen Assay (AID 530; active = well fitted curve in either direction with a large enough effect, not every such curve was filed as active;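 note: kinase came from lysate of stimulated human HepG2 cells; signal reports phosphorylation of biotinylated GST-cJun 1-79 at Ser73 with 10 µM ATP; % is set by controls: 0 for no effect and ±100 for the full control effect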). The procedure, abridged: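 HepG2 lysate (IL-1b/TNFa pre-activated) + biotin-GST-cJun 1-79 + anti-pSer73 cJun; cpd titration, 15 min RT; ATP 10 uM start; Tris pH 7.6, MgCl2, DTT, vanadate; beads in EDTA buffer; AlphaScreen.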
Experiment [2] is described as follows: Cellular Toxicity (caspase-3) HepG2 (AID 654).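 Note: cells exposed to compound for 16 hours before reading; 0% = DMSO alone and 100% = caspase signal from 100 µM tamoxifen.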 The essentials:
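Concentration-response AC50 values reflect caspase-3/7 induction in HepG2 cells after 16 hours of compound exposure, quantified by luminescence from liberated aminoluciferin and referenced to 100 uM tamoxifen as full stimulation.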

Experiment [3] can be described thus: Cellular Toxicity (caspase-3) HUV-EC-C (AID 656). The procedure, abridged:
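Luminescent caspase-3/7 activation (aminoluciferin substrate cleavage) in HUV-EC-C cells after 16 hr compound exposure, 37°C. Signal normalized to DMSO basal and 100 uM tamoxifen as 100%; AC50 from concentration-response fitted with the Hill equation.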

Experiment [4] is described as follows: Cellular Toxicity (caspase-3) SHSY5Y (AID 657). The procedure, abridged: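 Luminescent caspase-3/7 readout (aminoluciferin release) in SH-SY5Y cells after 16 h compound exposure in complete medium. Activity scaled between DMSO basal and 10 uM staurosporine as 100%; concentration-response fitted to Hill equation for AC50.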
Experiment [5] in a line: Cellular Toxicity (caspase-3) BJ (AID 658).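 Note: 0% = DMSO basal and 100% = 10 µM staurosporine.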 The conditions noted are these: Potency: caspase-3 activation. The procedure, abridged:
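qHTS, BJ fibroblasts, 1000 cells/well; 5 hr preincubation, 16 hr compound, 37 °C; Caspase-Glo 3/7 reagent, 1 hr RT; luminescence. DMSO = 0%, 10 uM staurosporine = 100%. Hill-equation AC50.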

Experiment [6] in a line: Cellular Toxicity (caspase-3) MRC-5 (AID 659).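 Note: 0% = DMSO basal and 100% = 10 µM staurosporine.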 The procedure, abridged:
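MRC-5 fibroblasts, 1500/well; 16 h cpd, 37 °C; Caspase-Glo 3/7, 1 h RT; lumi read. Norm: DMSO = 0%, 10 uM staurosporine = 100%. Hill-fit AC50 from qHTS conc-response.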

Experiment [7] in a line: Cellular Toxicity (caspase-3) Mesangial (AID 660).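 Note: combined caspase 3 and 7 activity read by Caspase-Glo luminescence; cells exposed to compound for 16 h before the caspase read.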 The procedure, abridged: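 AC50 values come from Hill-equation fits of caspase 3/7 activation, measured as Caspase-Glo luminescence in human glomerular mesangial cells exposed to compound for 16 h at 37 °C; 100% set by 100 uM tamoxifen.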
Experiment [8] in a line: Cellular Toxicity (caspase-3) Hek293 (AID 664).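 Note: cells exposed to compound for 16 h at 37 °C before readout.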 To be noted: HEK293 caspase-3 activation, DMSO = 0%, 100 µM tamoxifen = 100%; at 92.2 µM (top of the series). The essentials:
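Apoptosis readout: Caspase-Glo 3/7 signal in human HEK293 cells following 16-hour compound incubation. Responses scaled between DMSO baseline and 100 uM tamoxifen.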

The nature of experiment [9]: Cellular Toxicity (caspase-3) N2a (AID 665).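 Note: compound exposure lasted 16 h at 37 °C before readout.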 The procedure, abridged:
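Concentration-response qHTS: compound-induced caspase-3/7 luminescence in N2a cells (16 h, 37 °C), relative to DMSO and 10 uM staurosporine controls; AC50 obtained using the standard Hill equation.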

Experiment [10] can be described thus: Cellular Toxicity (caspase-3) Renal Proximal Tubule (AID 667).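 Note: cells exposed to compound for 16 hours at 37 °C before detection; 0% = DMSO basal and 100% = 10 µM staurosporine.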 To be noted: Potency: caspase-3 activation. The procedure, abridged: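 Luminescent caspase 3/7 signal from peptide-aminoluciferin cleavage measures apoptosis in freshly isolated rat kidney proximal tubule cells after 16 h compound exposure. Concentration-response data are normalized to DMSO and 10 uM staurosporine, and AC50 values come from Hill equation fits.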

For experiment [11], the target named is Peroxisome proliferator-activated receptor alpha (Homo sapiens) (UniProt Q07869). The experiment is described as follows: qHTS assay for small molecule agonists of the peroxisome proliferator-activated receptor alpha (PPARalpha) signaling pathway (AID 651778). Note: % of control where 0% means no effect. To be noted: PathHunter PPARalpha complementation, chemiluminescence, 6 h; max response: active compounds read high. The procedure, abridged:
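Enzyme-fragment complementation assay in which ligand-bound PPARalpha translocates and forms an active enzyme that generates chemiluminescence. Cells were plated overnight, exposed to compound for 6 hr at 37 C, and then given detection reagent for 60 min at room temperature.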
(In general: qHTS replaces the single test concentration by a dilution series.)

The nature of experiment [12]: qHTS assay for small molecule agonists of the antioxidant response element (ARE) signaling pathway measured by Nrf2-dependant transcriptional activity - cell viability counter screen (AID 720653; active = well fitted curve in the direction sought with a large enough effect in the repeat runs; an effect the other way counts as inactive or inconclusive; note: % is set by controls: 0 for no effect and ±100 for the full control effect). The conditions noted are these: ARE-bla HepG2 viability, CellTiter-Glo ATP luminescence, 16 h; max response: active compounds read low. The procedure, abridged: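 ARE-bla HepG2 cells treated with compounds for 16 h at 37C; this counter screen measures viability as intracellular ATP by CellTiter-Glo luminescence after 30 min at room temperature.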

Experiment [13] can be described thus: qHTS assay for cell viability of the p53RE-bla HCT-116 cell line (AID 743292). Note: nearly all actives have a fitted effect of over 55% in size. Note: potency is the fitted concentration of half-maximal effect. The procedure, abridged:
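CellSensor p53RE-bla HCT-116 cells (4,000/well) pre-incubated 5 h at 37 C, then exposed to compounds in DMSO for 16 h at 37 C. Viability read as ATP content by CellTiter-Glo luminescence after 30 min at room temperature.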

Experiment [14] is described as follows: Stat Signaling Pathway (AID 446; active = well fitted curve in either direction with a large enough effect, not every such curve was filed as active;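 note: ME-180 cervical cancer cells given 40 pM IL-6 alongside compound; SIE-controlled beta-lactamase reporter measured as 460/530 nm FRET emission ratio; % is set by controls: 0 for no effect and ±100 for the full control effect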). To be noted: ME-180 (cervical carcinoma) SIE beta-lactamase reporter, IL-6 stimulated, 5 h. The essentials:
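Normalization used AC90 stimulation (300 pM IL-6) and AC90 inhibition (125 nM pan-JAK inhibitor at 40 pM IL-6). The underlying signal is SIE-driven beta-lactamase in ME-180 cells after 5 h IL-6 exposure with compound.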

Experiment [15] deals with 3',5'-cyclic-AMP phosphodiesterase 4B (Homo sapiens) (UniProt Q07343). Put plainly: qHTS Assay for Inhibitors of PDE-IV (AID 607; active = well fitted activation curve with a large enough effect in the main read-out, with a control signal flat, not every such curve was filed as active; note: % of control where 0% means no effect). The procedure, abridged: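 HEK293 ACTOne cells with CNG channel (1000/well), endogenous PDE4; membrane potential dye, compounds up to 22.9 uM final. Fluorescence Ex 535/Em 590; RO 20-1724 (100 uM final) as reference.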
3',5'-cyclic-AMP phosphodiesterase 4B (Homo sapiens), sequence (Q07343 whole entry, looked up): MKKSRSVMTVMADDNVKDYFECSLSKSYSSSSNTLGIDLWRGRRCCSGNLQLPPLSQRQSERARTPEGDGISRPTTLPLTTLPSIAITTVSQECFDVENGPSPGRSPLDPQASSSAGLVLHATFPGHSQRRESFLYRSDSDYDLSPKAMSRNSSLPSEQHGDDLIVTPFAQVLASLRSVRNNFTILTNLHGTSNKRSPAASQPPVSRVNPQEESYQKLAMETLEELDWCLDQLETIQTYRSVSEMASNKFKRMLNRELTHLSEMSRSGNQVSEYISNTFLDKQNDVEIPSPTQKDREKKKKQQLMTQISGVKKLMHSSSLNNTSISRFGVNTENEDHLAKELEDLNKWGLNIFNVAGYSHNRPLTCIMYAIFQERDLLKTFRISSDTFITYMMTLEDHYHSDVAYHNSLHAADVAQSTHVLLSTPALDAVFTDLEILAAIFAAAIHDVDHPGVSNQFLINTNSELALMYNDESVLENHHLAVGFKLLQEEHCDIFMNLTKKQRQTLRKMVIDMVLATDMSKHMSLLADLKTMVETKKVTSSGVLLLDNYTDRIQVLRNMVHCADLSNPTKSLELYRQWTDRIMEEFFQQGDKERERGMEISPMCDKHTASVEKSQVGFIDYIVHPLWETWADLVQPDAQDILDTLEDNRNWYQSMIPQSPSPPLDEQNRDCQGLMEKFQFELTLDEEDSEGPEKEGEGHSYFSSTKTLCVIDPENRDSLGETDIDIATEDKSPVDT

Peroxisome proliferator-activated receptor alpha (Homo sapiens), sequence (Q07869 whole entry, looked up, the tested form may be a part): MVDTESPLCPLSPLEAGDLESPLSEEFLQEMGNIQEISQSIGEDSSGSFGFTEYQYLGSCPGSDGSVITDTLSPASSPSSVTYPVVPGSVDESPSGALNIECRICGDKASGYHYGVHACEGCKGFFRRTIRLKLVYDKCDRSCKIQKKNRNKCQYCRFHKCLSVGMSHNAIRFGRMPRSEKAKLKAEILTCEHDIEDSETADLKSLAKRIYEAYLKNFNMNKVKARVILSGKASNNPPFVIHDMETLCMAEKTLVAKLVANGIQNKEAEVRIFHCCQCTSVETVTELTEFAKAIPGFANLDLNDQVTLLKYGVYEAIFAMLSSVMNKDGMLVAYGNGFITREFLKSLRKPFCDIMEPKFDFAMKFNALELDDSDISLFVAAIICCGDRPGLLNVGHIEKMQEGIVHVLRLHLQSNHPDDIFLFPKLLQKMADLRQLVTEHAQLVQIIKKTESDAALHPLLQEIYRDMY

`Brc1cc(Oc2cc(Br)c(Br)c(Br)c2Br)c(Br)c(Br)c1Br`: the Potency entry in [1], in [2], in experiment [3], in experiment [4], in experiment [5] and in experiment [10] was “inactive” in each case. For the same compound, the Potency entry in [13] is “inactive”. Further, the call in experiment [6], in experiment [7] and in experiment [9] was inactive. In addition, the caspase-3 activation in [8] is 0.395%. Also, the max response is -7.16% and 0.47% in experiment [11]; 3.78% and -22.3% in experiment [12].

With `O=[N+]([O-])c1ccccc1Nc1ccccc1`, the Potency result in experiment [2], in experiment [3], in [4], in [5], in experiment [10] and in experiment [13] was “inactive” throughout. Moreover, the outcome in [6], in experiment [7] and in [9] was inactive. In experiment [8], the caspase-3 activation was -0.0405%. The max response in experiment [11] is -0.358%; in experiment [12], -2.68%.

In the case of `CCc1ccc(C(c2ccc(CC)cc2)C(Cl)Cl)cc1`, the Potency result in experiment [2], in experiment [3], in experiment [4], in experiment [5], in experiment [10] and in [13] was “inactive” in each case. Further, the compound was classed as inactive in experiment [6], in experiment [7] and in experiment [9]. For the same compound, the caspase-3 activation in experiment [8] was 1.15%. Moreover, the values for the max response in experiment [11] and in experiment [12] were -1.02% and -5.77%, respectively.

For the compound `C[Si](C)(C)Cl`, the Potency entry in experiment [2], in experiment [3], in experiment [4], in experiment [5], in [10] and in [13] was “inactive” throughout. In addition, the outcome in experiment [6], in [7] and in [9] was inactive. For the same compound, in experiment [8], the caspase-3 activation is 1.84%. Besides, the results for the max response in experiment [11] and in [12] were -1.44% and -8.15%, respectively.

Consider `c1ccncc1`, for which the Potency entry in experiment [2], in experiment [3], in experiment [4], in experiment [5], in experiment [10] and in experiment [13] was “inactive” in each case. In addition, the result in experiment [6], in experiment [7] and in experiment [9] was inactive. For the same compound, the caspase-3 activation in experiment [8] is -0.0676%. Also, the max response in experiment [11] is -4.5%; in [12], -7.78%.

As to `S=C(NC1CCCCC1)NC1CCCCC1`, the Potency entry in experiment [1], in [2], in [3], in experiment [4], in experiment [5] and in [10] was “inactive” in each case. Further, in experiment [13], the Potency result was “inactive”. For the same compound, the result in [6], in [7] and in experiment [9] was inactive. Besides, the caspase-3 activation in experiment [8] is 3.5%. Also, the max response was 1.4% in [11] and -8.66% in experiment [12].

In the case of `C=CC1CO1` (stereo unspecified), the Potency result in experiment [2], in [3], in experiment [4], in experiment [5], in [10] and in [13] was “inactive” throughout. The result in experiment [6], in experiment [7] and in experiment [9] was inactive. In experiment [8], the caspase-3 activation is -0.428%. Besides, the max response in experiment [11] is 1.5%; in experiment [12] it was -12.7%.

Turning to `C(=C/c1ccccc1)/CN1CCN(C(c2ccccc2)c2ccccc2)CC1`, the activity, negative = inhibition in experiment [14] (at 17.2 µM (top of the series)) is -6.97%; in experiment [14] (at 38 µM (top of the series)), 12.7%. In addition, the Potency result in [1] and in experiment [15] was “inactive” each time.

For `Cc1c(C(=O)O)c(O)cc2c1C(=O)c1c(O)c([C@H]3O[C@H](CO)[C@@H](O)[C@H](O)[C@H]3O)c(O)c(O)c1C2=O`, the Potency result in experiment [2], in [3], in experiment [4], in experiment [5] and in [10] was “inactive” throughout. For the same compound, the result in experiment [6], in [7] and in experiment [9] was inactive. In experiment [8], the caspase-3 activation is -3.17%. Further, the max response in experiment [11] is -8.63%. In addition, the Potency in experiment [13] is 44.7 µM (active).

In the case of `Nc1ccc2c(c1)C(=O)c1ccccc1C2=O`, the Potency result in [2], in [3], in experiment [4], in [5], in experiment [10] and in experiment [13] was “inactive” throughout. Besides, the outcome in experiment [6], in experiment [7] and in [9] was inactive. Moreover, the caspase-3 activation in [8] was -8.84%. Moreover, the max response is -6.61% and 0.0151% in [11]; -14.7% and -7.62% in experiment [12].

As to `O=C1OC(=O)c2ccccc21`, the Potency entry in experiment [1], in experiment [2], in experiment [3], in experiment [4], in experiment [5] and in experiment [10] was “inactive” throughout. Also, in [13], the Potency entry was “inactive”. Also, the result in experiment [6], in [7] and in [9] was inactive. Also, the caspase-3 activation in [8] is 1.71%. In addition, the figures for the max response in [11] and in experiment [12] were 5.7% and -7.68%, respectively.
